Results reported in the supplement of paper PMC12669032.
Values without a mark were called inactive.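 The calls were made as follows: active = AUC reduced over 20% with Padj below 0.05 in at least 2 of 3 replicates; inactive = otherwise.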

Legend:
[1] = tested on: Roseburia intestinalis; test: growth AUC relative to DMSO control (median of replicates) (fraction); higher = more growth (less inhibition), active = hit call of the paper; conditions: 20 µM; 24 h
Summary of the method: (§1)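 For each compound at 20 µM (1% DMSO), gut bacterial monocultures seeded at OD600 0.05 grew anaerobically in mGAM at 37 °C in round-bottom 96-well plates. Hourly OD600 readings over 24 h gave growth curves whose minimum OD was set to 0. Area under these curves was normalised to the plate median of solvent-only wells, or to row and column medians on the industrial chemical plate. Values are medians of three biological replicates grown on separate days.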

[2] = tested on: Streptococcus salivarius; test: as above; conditions: 20 µM; 24 h
Summary of the method: as §1

| SMILES | growth AUC [1] | growth AUC [2] |
| --- | --- | --- |
| CCN(CC)c1nc(C)cc(OP(=S)(OC)OC)n1 | 0.978 | 0.975 |
| CNC(=O)Oc1cc(C)c(N(C)C)c(C)c1 | 0.962 | 0.961 |
| CC1(C)CON(Cc2ccccc2Cl)C1=O | 0.896 | 0.87 |
| CCOP(=S)(OCC)Oc1ccc2c(C)c(Cl)c(=O)oc2c1 | 1.01 | 1 |
| CNC(=O)Oc1cc(C)c(SC)c(C)c1 | 0.928 | 0.968 |
| C=CC1(C)OC(=O)N(c2cc(Cl)cc(Cl)c2)C1=O (configuration not stated) | 0.973 | 1.02 |
| CNC(=O)/C(=N\OC)c1ccccc1Oc1ccccc1 | 0.995 | 0.999 |
| N#CCNC(=O)c1cnccc1C(F)(F)F | 1 | 0.995 |
| O=c1oc2ccccc2c(O)c1C1CC(c2ccc(OCc3ccc(C(F)(F)F)cc3)cc2)Cc2ccccc21 (mixture of isomers) | 0.411 (active) | 0.212 (active) |
| CCOP(=S)(OCC)SCS(=O)(=O)CC | 0.947 | 1.01 |
| COC(=O)N(C(=O)N1CO[C@@]2(C(=O)OC)Cc3cc(Cl)ccc3C2=N1)c1ccc(OC(F)(F)F)cc1 | 0.907 | 0.873 |
| CCOP(=O)(NC(C)C)Oc1ccc(SC)c(C)c1 (configuration not stated) | 1.02 | 0.951 |
| CCCSP(=O)(OCC)SCCC | 1 | 0.984 |
| CNC(=O)Oc1cccc(N=CN(C)C)c1.Cl | 0.992 | 1.02 |
| CC1CNC(=S)N1 (configuration not stated) | 1.02 | 1 |
| O=c1[nH]c2c(c(=O)n1C1CCCCC1)CCC2 | 0.982 | 0.998 |
| COc1cc(C)c(C(=O)c2c(OC)ccc(Br)c2C)c(OC)c1OC | 0.989 | 1.01 |
| C#CCC1=C(C)C(OC(=O)C2C(C=C(C)C)C2(C)C)CC1=O (configuration not stated) | 0.921 | 0.959 |
| CCOP(=S)(OCC)Oc1ccc([N+](=O)[O-])cc1 | 1.01 | 0.93 |
| ClC1=C(Cl)C2(Cl)C(CBr)CC1(Cl)C2(Cl)Cl (configuration not stated) | 0.993 | 1.03 |
| Clc1nc(Cl)nc(Nc2ccccc2Cl)n1 | 1.04 | 1.03 |
| CCc1cccc(C)c1N(C(=O)CCl)[C@@H](C)COC | 1.03 | 1.02 |
| O=[N+]([O-])c1ccc(Oc2ccc(Cl)cc2Cl)cc1 | 0.967 | 0.981 |
| CCOP(=S)(OCC)Oc1ccc(S(C)=O)cc1 (configuration not stated) | 1.02 | 1.03 |
| O=S(=O)(c1ccc(Cl)cc1)c1cc(Cl)c(Cl)cc1Cl | 0.989 | 0.999 |
| CCOP(=O)(N=C1SCC(C)S1)OCC (configuration not stated) | 0.969 | 0.987 |

| SMILES | growth AUC [1] | growth AUC [2] |
| --- | --- | --- |
| COC(=O)C(C)N(C(=O)c1ccco1)c1c(C)cccc1C (configuration not stated) | 0.97 | 0.942 |
| O=C(O)C(F)(F)C(F)(F)C(F)(F)C(F)(F)C(F)(F)C(F)(F)C(F)(F)C(F)(F)C(F)(F)F | 0.96 | 0.942 |
| CC1(C)C(C=C(Cl)Cl)C1C(=O)OC(C#N)c1ccc(F)c(Oc2ccccc2)c1 (mixture of isomers) | 0.916 | 0.974 |
| CCCSP(=S)(OCC)Oc1ccc(SC)cc1 (configuration not stated) | 1.06 | 0.93 |
| O=C(NC(=O)c1c(F)cccc1F)Nc1cc(Cl)c(Oc2ncc(C(F)(F)F)cc2Cl)c(Cl)c1 | 1.11 | 0.98 |
| CC(=O)O.CCCCCCCCCCCCN=C(N)N | 0.805 | 1.03 |
| CNC(=O)CSP(=S)(OC)OC | 0.982 | 0.968 |
| CC1(C)[C@H](C(=O)O[C@H](C#N)c2cccc(Oc3ccccc3)c2)[C@@H]1/C=C\C(=O)OC(C(F)(F)F)C(F)(F)F | 0.962 | 1.07 |
| CCS(=O)c1c(C#N)nn(-c2c(Cl)cc(C(F)(F)F)cc2Cl)c1N (configuration not stated) | 1.01 | 1.06 |
| CCOP(=S)(OCC)SCCS(=O)CC (configuration not stated) | 0.965 | 0.973 |
| CCC(C)(C)C(=O)OC1=C(c2ccc(Cl)cc2Cl)C(=O)OC12CCCCC2 | 1.02 | 1.03 |
| CON(C)C(=O)Nc1ccc(Br)cc1 | 1.06 | 0.999 |
| CCOP(=O)(OCC)OP(=O)(OCC)OCC | 0.969 | 1.03 |
| COc1nc(C)nc(NC(=O)NS(=O)(=O)c2ccccc2Cl)n1 | 0.995 | 0.992 |
| O=C(O)c1c(Cl)ccc2cc(Cl)cnc12 | 0.978 | 1.05 |
| CCC(C)c1cc([N+](=O)[O-])cc([N+](=O)[O-])c1O (configuration not stated) | 0.887 | 0.938 |
| CC1(C)[C@H](C(=O)O[C@H](C#N)c2cccc(Oc3ccccc3)c2)[C@@H]1C=C(Br)Br | 0.933 | 0.914 |
| C[C@@H](Oc1ccc(Oc2cnc3cc(Cl)ccc3n2)cc1)C(=O)O | 1.04 | 1.01 |
| COP(=O)(OC)OC1=C(Cl)C2C=CCC12 (configuration not stated) | 1.04 | 1.03 |
| Nc1ccc(Cl)cc1 | 0.963 | 1.01 |
| O=[N+]([O-])c1ccc2ccc3cccc4ccc1c2c34 | 1.28 | 1.06 |
| CCNS(=O)(=O)C(F)(F)C(F)(F)C(F)(F)C(F)(F)C(F)(F)C(F)(F)C(F)(F)C(F)(F)F | 1.03 | 0.96 |
| CC1(C)CC/C(=C\c2ccc(Cl)cc2)C1(O)Cn1cncn1 (configuration not stated) | 1.02 | 0.993 |
| CCOP(=S)(OCC)Oc1cc(-c2ccccc2)on1 | 0.993 | 0.995 |
| CN(C)NC(=O)CCC(=O)O | 0.953 | 0.951 |
| COCc1cnc(C2=NC(C)(C(C)C)C(=O)N2)c(C(=O)O)c1 (configuration not stated) | 0.978 | 0.977 |

| SMILES | growth AUC [1] | growth AUC [2] |
| --- | --- | --- |
| O=[N+]([O-])c1ccc(Oc2ccc(C(F)(F)F)cc2[N+](=O)[O-])cc1 | 0.928 | 0.985 |
| CN(C)C(=O)Nc1ccc(Cl)cc1 | 0.979 | 0.971 |
| COP(=O)(OC)O/C(=C\Cl)c1ccc(Cl)cc1Cl | 1.03 | 1 |
| C[n+]1ccc(-c2cc[n+](C)cc2)cc1.O.[Cl-].[Cl-] | 1 | 0.982 |
| Cc1cccc(C)c1N | 0.977 | 1.04 |
| Nc1ccc(Cl)cc1Cl | 1.02 | 1.03 |
| COC(=O)c1ccccc1S(=O)(=O)NC(=O)Nc1nc(C)nc(OC)n1 | 0.978 | 0.935 |
| Clc1cccc(Cl)c1Cl | 0.972 | 1.06 |
| CC(C)c1ccc(NC(=O)N(C)C)cc1 | 0.95 | 0.956 |
| C#CCN1CC(=O)N(COC(=O)C2C(C=C(C)C)C2(C)C)C1=O (mixture of isomers) | 1.04 | 0.943 |
| CNC(=O)O/N=C(\C)SC | 0.994 | 0.973 |
| C[C@@H]1C[C@@H]([C@H](O)CC2CC(=O)NC(=O)C2)C(=O)[C@@H](C)C1 | 0.987 | 1.03 |
| N#Cc1c(O)c(Cl)c(Cl)c(C#N)c1Cl | 1.06 | 1 |
| ClC1=C(Cl)[C@]2(Cl)C3CC=CC3[C@@]1(Cl)C2(Cl)Cl (some centres not stated) | 1 | 1 |
| CC(C)=CC1C(C(=O)OC(C#N)c2cccc(Oc3ccccc3)c2)C1(C)C (mixture of isomers) | 0.893 | 0.988 |
| Cc1nc(N(C)C)nc(OC(=O)N(C)C)c1C | 0.988 | 1 |
| Nc1cc(Cl)ccc1Cl | 1.09 | 1 |
| Cc1cc(OC(=O)N(C)C)nn1C(=O)N(C)C | 1.06 | 0.971 |
| C#CC(C)(C)NC(=O)c1cc(Cl)cc(Cl)c1 | 0.936 | 0.914 |
| O=C(O)CCCOc1ccc(Cl)cc1Cl | 0.966 | 0.969 |
| CNC(=O)c1cc(Cl)cc(C)c1NC(=O)c1cc(Br)nn1-c1ncccc1Cl | 0.957 | 0.99 |
| CC1(C)C(C=C(Cl)Cl)C1C(=O)OC(C#N)c1cccc(Oc2ccccc2)c1 (mixture of isomers) | 0.945 | 0.936 |
| CCCN(CCC)c1c([N+](=O)[O-])cc(C(C)C)cc1[N+](=O)[O-] | 1.01 | 0.99 |
| COP(=S)(OC)Oc1ccc([N+](=O)[O-])c(Cl)c1 | 0.926 | 1.05 |
